About 2,000 (36%) of roughly 5,500 compounds were called active. About 18% were inconclusive and are not listed. Cut-off read from the data, not from the text of the source: active = normalized growth mostly below about 0.91 (no sharp cut-off); inconclusive = no clear call, values can overlap the other calls; inactive = mostly above about 0.92. Some of the results follow.
Test: chemical genetic growth profiling, strain panel (AID 1159580);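 note: tested at 20 µM; growth read once vehicle control cultures reached saturation at 30 °C; 1 = growth at the plate median or of vehicle wells; lower values mean less growth of the strain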
Conditions: S. cerevisiae deletion strains, growth OD

Measured: normalized growth

Cc1c(C)c(C)c(C(O)c2ccccc2)c(C)c1C (stereo unspecified)
inactive: locus YAR019C, strain CDC15, stronger effect = lower value 1 | locus YBL105C, strain PKC1, stronger effect = lower value 1.01 | locus YBR135W, strain CKS1, stronger effect = lower value 1 | locus YBR136W, strain MEC1, stronger effect = lower value 1 | locus YBR160W, strain CDC28, stronger effect = lower value 1.01 | locus YDL017W, strain CDC7, stronger effect = lower value 1.01 | locus YDL028C, strain MPS1, stronger effect = lower value 1 | locus YDL101C, strain DUN1, stronger effect = lower value 0.998 | locus YDL108W, strain KIN28, stronger effect = lower value 1.01 | locus YDL132W, strain cdc53, stronger effect = lower value 0.998 | locus YDL214C, strain PRR2, stronger effect = lower value 0.858 | locus YDR052C, strain DBF4, stronger effect = lower value 0.989 | locus YDR054C, strain cdc34, stronger effect = lower value 0.991 | locus YDR226W, strain ADK1, stronger effect = lower value 0.993 | locus YDR477W, strain SNF1, stronger effect = lower value 0.846 | locus YER123W, strain YCK3, stronger effect = lower value 0.786 | locus YER133W, strain GLC7, stronger effect = lower value 0.843 | locus YFL009W, strain cdc4, stronger effect = lower value 0.994 | locus YFL029C, strain CAK1, stronger effect = lower value 1 | locus YFR003C, strain YPI1, stronger effect = lower value 1 | locus YFR019W, strain FAB1, stronger effect = lower value 0.868 | locus YFR028C, strain CDC14, stronger effect = lower value 0.997 | locus YGR040W, strain KSS1, stronger effect = lower value 0.862 | locus YGR052W, strain FMP48, stronger effect = lower value 0.75 | locus YGR092W, strain DBF2, stronger effect = lower value 0.703 | locus YHR079C, strain IRE1, stronger effect = lower value 0.742 | locus YHR082C, strain KSP1, stronger effect = lower value 0.779 | locus YHR205W, strain SCH9, stronger effect = lower value 0.775 | locus YIL147C, strain SLN1, stronger effect = lower value 1.01 | locus YJL095W, strain BCK1, stronger effect = lower value 0.602 | locus YJL128C, strain PBS2, stronger effect = lower value 0.914 | locus YJL157C, strain FAR1, stronger effect = lower value 0.884 | locus YJR016C, strain ILV3, stronger effect = lower value 1 | locus YJR066W, strain TOR1 (second series), stronger effect = lower value 0.84 | locus YJR066W, strain TOR1, stronger effect = lower value 0.817 | locus YKL048C, strain ELM1, stronger effect = lower value 0.867 | locus YKL067W, strain YNK1, stronger effect = lower value 0.873 | locus YKL101W, strain HSL1, stronger effect = lower value 0.781 | locus YKL193C, strain SDS22, stronger effect = lower value 1 | locus YKL203C, strain TOR2, stronger effect = lower value 0.894 | locus YLR133W, strain CKI1, stronger effect = lower value 0.873 | locus YLR403W, strain SFP1, stronger effect = lower value 0.847 | locus YML070W, strain DAK1, stronger effect = lower value 0.75 | locus YMR001C, strain CDC5, stronger effect = lower value 1 | locus YMR205C, strain PFK2 (second series), stronger effect = lower value 0.849 | locus YMR277W, strain FCP1, stronger effect = lower value 1 | locus YNL006W, strain LST8, stronger effect = lower value 1.01 | locus YNL020C, strain ARK1, stronger effect = lower value 0.852 | locus YNL161W, strain CBK1, stronger effect = lower value 1 | locus YNL183C, strain NPR1, stronger effect = lower value 0.696 | locus YNL207W, strain RIO2, stronger effect = lower value 1 | locus YNL222W, strain SSU72, stronger effect = lower value 0.999 | locus YNL307C, strain MCK1 (second series), stronger effect = lower value 0.785 | locus YOL078W, strain AVO1, stronger effect = lower value 1 | locus YOL136C, strain PFK27, stronger effect = lower value 0.84 | locus YOR061W, strain CKA2, stronger effect = lower value 0.844 | locus YOR119C, strain RIO1, stronger effect = lower value 0.915 | locus YOR231W, strain MKK1, stronger effect = lower value 0.785 | locus YOR329C, strain SCD5, stronger effect = lower value 1 | locus YPL031C, strain PHO85, stronger effect = lower value 0.806 | locus YPL153C, strain RAD53, stronger effect = lower value 0.783 | locus YPL204W, strain HRR25, stronger effect = lower value 0.777 | locus YPL209C, strain IPL1, stronger effect = lower value 1 | locus YPR025C, strain CCL1, stronger effect = lower value 1.01 | locus YPR106W, strain ISR1, stronger effect = lower value 0.977 | locus YPR111W, strain DBF20, stronger effect = lower value 0.967 | strain NNK1, stronger effect = lower value 0.972 | strain TSCII, stronger effect = lower value 1
active: locus YHR030C, strain SLT2, stronger effect = lower value 0.442 | locus YLR113W, strain HOG1, stronger effect = lower value 0.609 | locus YPL256C, strain CLN2, stronger effect = lower value 0.67
